Experimental data published in publication PMC7862700, “An all-to-all approach to the identification of sequence-specific readers for epigenetic DNA modifications on cytosine”.

Key:
Test in all cases: DAPPL (digital affinity profiling via proximity ligation, sequencing); 10 mM Tris-HCl pH 7.5, 50 mM NaCl, 1 mM DTT, 4% glycerol, room temperature, 30 min; GST-TFs on glutathione beads, 16-mer random dsDNA library, 0.1% formaldehyde crosslink after washing; high values mean tight binding
[1] = target: T1, FLI1 (Homo sapiens, UniProt Q01543 1-452); conditions: protein: recombinant; tags: N-terminal GST; dsDNA, one strand shown
T1 sequence: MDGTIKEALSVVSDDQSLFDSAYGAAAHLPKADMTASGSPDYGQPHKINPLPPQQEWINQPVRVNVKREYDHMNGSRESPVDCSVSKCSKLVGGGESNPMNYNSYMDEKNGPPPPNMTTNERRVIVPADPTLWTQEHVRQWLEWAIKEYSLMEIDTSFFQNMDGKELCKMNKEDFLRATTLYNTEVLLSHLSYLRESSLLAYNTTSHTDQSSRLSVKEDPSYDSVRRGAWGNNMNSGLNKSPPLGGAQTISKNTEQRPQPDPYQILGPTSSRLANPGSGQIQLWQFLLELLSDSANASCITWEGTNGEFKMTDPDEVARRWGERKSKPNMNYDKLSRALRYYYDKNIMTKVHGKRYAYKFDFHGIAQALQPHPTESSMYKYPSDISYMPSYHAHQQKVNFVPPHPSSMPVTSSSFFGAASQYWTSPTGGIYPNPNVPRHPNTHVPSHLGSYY
How it was run: (§1)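 Sequencing on an Illumina NextSeq500 followed washing, crosslinking with 0.1% formaldehyde, proximity ligation (BsaI/T4 ligase, 1 h, 37 °C) and PCR amplification of pools that had been incubated for 30 min at room temperature with 200 nmole of a random double-stranded 16-mer DNA library in Tris/NaCl/DTT/glycerol buffer. Each pool held DNA-barcoded human transcription factors, expressed in yeast as GST fusions and captured on glutathione beads, plus a tag-only sample. Binding signal is a hexamer's read frequency for a factor divided by its frequency in the tag-only sample.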

[2] = target: T2, ELK1 (Homo sapiens, UniProt P19419 1-428); conditions: protein: recombinant; tags: N-terminal GST; dsDNA, one strand shown
T2 sequence: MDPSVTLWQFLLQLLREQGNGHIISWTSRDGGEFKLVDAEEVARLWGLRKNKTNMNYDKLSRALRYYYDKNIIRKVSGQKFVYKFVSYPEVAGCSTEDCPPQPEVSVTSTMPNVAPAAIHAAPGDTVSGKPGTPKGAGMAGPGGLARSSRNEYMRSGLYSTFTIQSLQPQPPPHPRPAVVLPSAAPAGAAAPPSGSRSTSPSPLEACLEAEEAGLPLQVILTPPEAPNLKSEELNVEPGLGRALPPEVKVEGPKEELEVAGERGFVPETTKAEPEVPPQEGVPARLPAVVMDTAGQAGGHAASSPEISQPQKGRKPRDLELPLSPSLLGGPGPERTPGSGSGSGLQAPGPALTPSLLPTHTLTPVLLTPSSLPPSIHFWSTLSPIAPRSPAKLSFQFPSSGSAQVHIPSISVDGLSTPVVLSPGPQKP
How it was run: as §1

[3] = target: T3, GABPA (Homo sapiens, UniProt Q06546 1-454); conditions: protein: recombinant; tags: N-terminal GST; dsDNA, one strand shown
T3 sequence: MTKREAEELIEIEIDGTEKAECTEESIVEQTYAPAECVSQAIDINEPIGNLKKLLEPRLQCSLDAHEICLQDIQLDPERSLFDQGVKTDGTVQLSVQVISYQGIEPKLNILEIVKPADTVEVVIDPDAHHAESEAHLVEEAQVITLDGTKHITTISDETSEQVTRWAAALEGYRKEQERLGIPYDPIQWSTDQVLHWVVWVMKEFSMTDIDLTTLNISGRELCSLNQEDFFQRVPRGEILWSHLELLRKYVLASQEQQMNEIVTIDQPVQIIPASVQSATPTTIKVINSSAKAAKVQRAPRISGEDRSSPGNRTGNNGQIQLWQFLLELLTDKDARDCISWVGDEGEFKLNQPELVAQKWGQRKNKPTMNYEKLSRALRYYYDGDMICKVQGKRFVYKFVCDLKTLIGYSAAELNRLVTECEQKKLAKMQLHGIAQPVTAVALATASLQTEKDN
How it was run: as §1

[4] = target: T4, ERG (Homo sapiens, UniProt P11308 1-479); conditions: protein: recombinant; tags: N-terminal GST; dsDNA, one strand shown
T4 sequence: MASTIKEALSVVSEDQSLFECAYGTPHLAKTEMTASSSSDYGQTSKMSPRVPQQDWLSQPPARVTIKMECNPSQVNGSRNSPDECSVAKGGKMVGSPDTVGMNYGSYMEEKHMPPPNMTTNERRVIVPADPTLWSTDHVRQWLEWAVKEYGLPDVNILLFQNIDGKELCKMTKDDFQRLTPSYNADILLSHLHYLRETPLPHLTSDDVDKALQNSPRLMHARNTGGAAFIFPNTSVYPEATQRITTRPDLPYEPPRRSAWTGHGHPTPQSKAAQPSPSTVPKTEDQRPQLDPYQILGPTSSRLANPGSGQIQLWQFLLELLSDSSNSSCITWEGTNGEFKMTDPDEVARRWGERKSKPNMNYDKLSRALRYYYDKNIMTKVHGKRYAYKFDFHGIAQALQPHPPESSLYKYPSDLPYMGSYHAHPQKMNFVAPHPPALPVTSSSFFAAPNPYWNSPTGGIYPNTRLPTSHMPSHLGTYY
How it was run: as §1

[5] = target: ELF1 (Homo sapiens, UniProt P32519 1-619); conditions: protein: recombinant; tags: N-terminal GST; dsDNA, one strand shown
How it was run: as §1

[6] = target: T5, EHF (Homo sapiens, UniProt Q9NZC4 1-300); conditions: protein: recombinant; tags: N-terminal GST; dsDNA, one strand shown
T5 sequence: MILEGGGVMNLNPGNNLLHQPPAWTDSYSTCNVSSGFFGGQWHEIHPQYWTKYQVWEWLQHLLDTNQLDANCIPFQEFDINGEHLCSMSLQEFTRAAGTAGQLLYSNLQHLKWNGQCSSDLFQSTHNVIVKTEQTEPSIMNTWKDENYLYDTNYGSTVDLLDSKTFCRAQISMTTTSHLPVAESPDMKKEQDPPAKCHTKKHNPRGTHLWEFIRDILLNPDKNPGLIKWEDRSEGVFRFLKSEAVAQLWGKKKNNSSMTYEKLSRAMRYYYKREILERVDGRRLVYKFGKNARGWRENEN
How it was run: as §1

[7] = target: SPI1 (Homo sapiens, UniProt P17947 1-270); conditions: protein: recombinant; tags: N-terminal GST; dsDNA, one strand shown
How it was run: as §1

[8] = target: SPIB (Homo sapiens, UniProt Q01892 1-262); conditions: protein: recombinant; tags: N-terminal GST; dsDNA, one strand shown
How it was run: as §1

[9] = target: T6, ELK3 (Homo sapiens, UniProt P41970 1-407); conditions: protein: recombinant; tags: N-terminal GST; dsDNA, one strand shown
T6 sequence: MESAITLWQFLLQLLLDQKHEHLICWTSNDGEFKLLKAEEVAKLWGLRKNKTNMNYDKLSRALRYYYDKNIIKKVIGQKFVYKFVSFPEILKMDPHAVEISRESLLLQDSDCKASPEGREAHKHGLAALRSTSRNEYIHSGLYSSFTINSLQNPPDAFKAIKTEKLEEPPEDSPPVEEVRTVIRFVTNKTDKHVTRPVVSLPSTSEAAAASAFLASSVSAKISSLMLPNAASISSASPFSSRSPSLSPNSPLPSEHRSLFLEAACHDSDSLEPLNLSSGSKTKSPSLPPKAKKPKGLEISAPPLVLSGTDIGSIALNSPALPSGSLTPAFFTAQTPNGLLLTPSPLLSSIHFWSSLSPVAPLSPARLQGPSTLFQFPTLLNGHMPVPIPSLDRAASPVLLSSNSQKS
How it was run: as §1

[10] = target: T7, FEV (Homo sapiens, UniProt Q99581 1-238); conditions: protein: recombinant; tags: N-terminal GST; dsDNA, one strand shown
T7 sequence: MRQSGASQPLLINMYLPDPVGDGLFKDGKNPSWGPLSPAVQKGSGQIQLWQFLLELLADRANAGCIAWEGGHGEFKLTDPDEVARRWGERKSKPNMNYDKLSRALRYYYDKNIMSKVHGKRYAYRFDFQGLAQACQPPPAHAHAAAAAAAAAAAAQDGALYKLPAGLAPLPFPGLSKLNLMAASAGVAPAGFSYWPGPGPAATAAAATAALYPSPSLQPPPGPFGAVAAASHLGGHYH
How it was run: as §1

[11] = target: ETV5 (Homo sapiens, UniProt P41161 1-510); conditions: protein: recombinant; tags: N-terminal GST; dsDNA, one strand shown
How it was run: as §1

[12] = target: HSF1 (Homo sapiens, UniProt Q00613 1-529); conditions: protein: recombinant; tags: N-terminal GST; chain copies: 3; dsDNA, one strand shown
How it was run: as §1

[13] = target: T8, SPIC (Homo sapiens, UniProt Q8N5J4 1-248); conditions: protein: recombinant; tags: N-terminal GST; dsDNA, one strand shown
T8 sequence: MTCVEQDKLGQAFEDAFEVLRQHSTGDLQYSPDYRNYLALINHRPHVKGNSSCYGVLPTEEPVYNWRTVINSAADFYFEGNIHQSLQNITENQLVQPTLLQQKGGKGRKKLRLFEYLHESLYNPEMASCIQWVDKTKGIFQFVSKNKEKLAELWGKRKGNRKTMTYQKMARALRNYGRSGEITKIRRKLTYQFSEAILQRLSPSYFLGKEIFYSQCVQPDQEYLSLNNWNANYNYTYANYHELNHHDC
How it was run: as §1

[14] = target: ELF4 (Homo sapiens, UniProt Q99607 1-663); conditions: protein: recombinant; tags: N-terminal GST; dsDNA, one strand shown
How it was run: as §1

[15] = target: T9, ELK4 (Homo sapiens, UniProt P28324-2 1-405); conditions: protein: recombinant; tags: N-terminal GST; dsDNA, one strand shown
T9 sequence: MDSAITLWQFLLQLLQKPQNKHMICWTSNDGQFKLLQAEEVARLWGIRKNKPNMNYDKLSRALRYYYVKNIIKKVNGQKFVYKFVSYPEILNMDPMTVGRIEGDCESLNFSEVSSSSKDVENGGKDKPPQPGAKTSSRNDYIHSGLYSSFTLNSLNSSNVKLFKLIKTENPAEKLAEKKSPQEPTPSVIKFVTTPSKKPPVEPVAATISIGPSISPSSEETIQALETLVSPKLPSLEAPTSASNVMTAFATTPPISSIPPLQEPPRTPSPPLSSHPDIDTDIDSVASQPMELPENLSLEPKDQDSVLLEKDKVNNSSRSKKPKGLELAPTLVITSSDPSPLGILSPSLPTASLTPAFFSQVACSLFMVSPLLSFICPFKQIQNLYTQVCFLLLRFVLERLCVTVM
How it was run: as §1

[16] = target: T10, ETV2 (Homo sapiens, UniProt O00321 1-342); conditions: protein: recombinant; tags: N-terminal GST; dsDNA, one strand shown
T10 sequence: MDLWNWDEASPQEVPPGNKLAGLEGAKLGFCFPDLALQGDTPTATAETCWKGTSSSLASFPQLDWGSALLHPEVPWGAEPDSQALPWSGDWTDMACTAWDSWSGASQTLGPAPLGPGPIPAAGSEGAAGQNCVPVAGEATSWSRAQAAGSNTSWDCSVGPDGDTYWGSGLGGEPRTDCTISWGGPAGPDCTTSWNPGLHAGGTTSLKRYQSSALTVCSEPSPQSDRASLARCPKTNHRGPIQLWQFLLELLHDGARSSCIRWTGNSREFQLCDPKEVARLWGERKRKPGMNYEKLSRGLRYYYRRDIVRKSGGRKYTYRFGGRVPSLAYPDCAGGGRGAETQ
How it was run: as §1

[17] = target: T11, ELF3 (Homo sapiens, UniProt P78545 1-371); conditions: protein: recombinant; tags: N-terminal GST; dsDNA, one strand shown
T11 sequence: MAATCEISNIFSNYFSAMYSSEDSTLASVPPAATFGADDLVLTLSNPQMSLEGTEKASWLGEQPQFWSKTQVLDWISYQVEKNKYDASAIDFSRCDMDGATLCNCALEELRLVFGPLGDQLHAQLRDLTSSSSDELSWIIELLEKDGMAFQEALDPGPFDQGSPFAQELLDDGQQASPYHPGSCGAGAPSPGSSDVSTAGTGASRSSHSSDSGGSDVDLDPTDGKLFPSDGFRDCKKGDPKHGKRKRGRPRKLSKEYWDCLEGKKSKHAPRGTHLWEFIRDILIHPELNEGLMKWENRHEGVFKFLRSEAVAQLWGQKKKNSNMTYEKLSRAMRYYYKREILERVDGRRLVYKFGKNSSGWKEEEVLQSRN
How it was run: as §1

[18] = target: CRX (Homo sapiens, UniProt O43186 1-299); conditions: protein: recombinant; tags: N-terminal GST; dsDNA, one strand shown
How it was run: as §1

[19] = target: ETV1 (Homo sapiens, UniProt P50549 1-477); conditions: protein: recombinant; tags: N-terminal GST; dsDNA, one strand shown
How it was run: as §1

CRX, sequence (O43186 whole entry): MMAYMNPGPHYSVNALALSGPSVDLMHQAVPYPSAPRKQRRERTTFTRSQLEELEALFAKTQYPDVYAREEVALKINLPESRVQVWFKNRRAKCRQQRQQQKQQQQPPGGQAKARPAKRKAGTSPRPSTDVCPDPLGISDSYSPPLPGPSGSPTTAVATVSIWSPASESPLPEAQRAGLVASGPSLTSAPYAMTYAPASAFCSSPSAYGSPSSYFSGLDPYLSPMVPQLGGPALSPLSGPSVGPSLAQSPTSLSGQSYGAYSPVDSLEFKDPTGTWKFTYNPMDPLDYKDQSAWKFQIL
ETV5, sequence (P41161 whole entry): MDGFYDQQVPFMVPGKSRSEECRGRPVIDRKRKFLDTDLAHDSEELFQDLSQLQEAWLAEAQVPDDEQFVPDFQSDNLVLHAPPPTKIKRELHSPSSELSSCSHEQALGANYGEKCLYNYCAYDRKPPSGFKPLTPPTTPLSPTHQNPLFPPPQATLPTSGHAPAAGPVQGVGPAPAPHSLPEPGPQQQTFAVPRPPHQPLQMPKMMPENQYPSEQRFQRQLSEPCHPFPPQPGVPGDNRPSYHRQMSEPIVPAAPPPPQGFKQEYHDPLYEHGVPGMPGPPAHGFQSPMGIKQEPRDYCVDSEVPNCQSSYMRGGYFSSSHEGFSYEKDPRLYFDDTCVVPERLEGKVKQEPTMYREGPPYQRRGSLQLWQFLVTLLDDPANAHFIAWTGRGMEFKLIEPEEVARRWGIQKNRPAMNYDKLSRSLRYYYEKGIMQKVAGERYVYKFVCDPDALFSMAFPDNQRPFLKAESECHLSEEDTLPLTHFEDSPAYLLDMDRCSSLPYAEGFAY
HSF1, sequence (Q00613 whole entry): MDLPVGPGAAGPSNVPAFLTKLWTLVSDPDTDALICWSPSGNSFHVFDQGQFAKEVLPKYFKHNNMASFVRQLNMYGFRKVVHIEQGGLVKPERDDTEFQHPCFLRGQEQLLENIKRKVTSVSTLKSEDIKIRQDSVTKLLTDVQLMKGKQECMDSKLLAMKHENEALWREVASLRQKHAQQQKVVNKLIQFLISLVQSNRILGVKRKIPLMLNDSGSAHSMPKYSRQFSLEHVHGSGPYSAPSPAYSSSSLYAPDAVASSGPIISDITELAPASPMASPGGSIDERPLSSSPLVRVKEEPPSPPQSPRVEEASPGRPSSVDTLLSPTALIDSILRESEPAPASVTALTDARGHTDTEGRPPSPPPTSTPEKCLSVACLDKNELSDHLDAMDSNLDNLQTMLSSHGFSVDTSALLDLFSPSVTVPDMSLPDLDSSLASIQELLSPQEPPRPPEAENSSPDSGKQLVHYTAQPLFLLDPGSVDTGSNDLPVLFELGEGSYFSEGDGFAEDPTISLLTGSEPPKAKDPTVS
ELF4, sequence (Q99607 whole entry): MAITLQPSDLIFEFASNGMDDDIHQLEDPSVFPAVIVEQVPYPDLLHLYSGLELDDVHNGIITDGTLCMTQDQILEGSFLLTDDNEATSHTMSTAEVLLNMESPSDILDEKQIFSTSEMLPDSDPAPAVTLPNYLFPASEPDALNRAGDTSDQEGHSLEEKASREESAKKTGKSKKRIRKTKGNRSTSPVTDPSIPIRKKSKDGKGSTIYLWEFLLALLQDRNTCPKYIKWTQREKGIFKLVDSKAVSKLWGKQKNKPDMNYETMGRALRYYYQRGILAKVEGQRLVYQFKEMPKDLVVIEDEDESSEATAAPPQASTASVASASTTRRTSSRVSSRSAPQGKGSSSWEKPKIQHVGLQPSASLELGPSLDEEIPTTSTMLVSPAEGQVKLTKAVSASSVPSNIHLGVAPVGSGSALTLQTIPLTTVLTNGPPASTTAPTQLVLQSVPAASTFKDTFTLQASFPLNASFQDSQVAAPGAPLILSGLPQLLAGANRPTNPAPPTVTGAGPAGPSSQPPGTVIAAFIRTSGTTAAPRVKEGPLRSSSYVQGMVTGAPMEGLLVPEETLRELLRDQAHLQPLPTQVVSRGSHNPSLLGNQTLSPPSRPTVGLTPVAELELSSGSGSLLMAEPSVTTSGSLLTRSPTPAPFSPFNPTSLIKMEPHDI
SPIB, sequence (Q01892 whole entry): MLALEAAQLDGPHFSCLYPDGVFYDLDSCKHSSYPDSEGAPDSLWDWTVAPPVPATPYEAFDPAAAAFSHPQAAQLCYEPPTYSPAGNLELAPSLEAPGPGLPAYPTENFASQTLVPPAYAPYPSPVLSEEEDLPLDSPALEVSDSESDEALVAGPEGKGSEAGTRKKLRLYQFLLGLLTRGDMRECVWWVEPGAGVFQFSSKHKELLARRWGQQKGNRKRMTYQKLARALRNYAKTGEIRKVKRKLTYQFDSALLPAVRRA
ELF1, sequence (P32519 whole entry): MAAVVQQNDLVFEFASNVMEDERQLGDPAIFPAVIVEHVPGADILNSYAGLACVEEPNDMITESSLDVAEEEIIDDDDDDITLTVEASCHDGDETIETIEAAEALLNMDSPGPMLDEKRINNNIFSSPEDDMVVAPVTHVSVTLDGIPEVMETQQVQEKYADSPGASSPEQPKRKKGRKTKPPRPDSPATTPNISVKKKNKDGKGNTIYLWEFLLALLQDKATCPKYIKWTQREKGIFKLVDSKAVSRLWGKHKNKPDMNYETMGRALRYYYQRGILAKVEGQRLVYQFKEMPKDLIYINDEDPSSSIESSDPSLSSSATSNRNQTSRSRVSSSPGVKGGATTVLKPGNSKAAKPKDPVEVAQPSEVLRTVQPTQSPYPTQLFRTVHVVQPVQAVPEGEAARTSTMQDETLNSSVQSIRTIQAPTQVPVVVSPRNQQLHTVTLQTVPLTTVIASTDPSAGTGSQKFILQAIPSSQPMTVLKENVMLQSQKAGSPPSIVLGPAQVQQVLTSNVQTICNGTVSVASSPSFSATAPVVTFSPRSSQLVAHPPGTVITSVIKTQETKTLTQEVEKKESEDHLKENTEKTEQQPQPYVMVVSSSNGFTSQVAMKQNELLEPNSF
ETV1, sequence (P50549 whole entry): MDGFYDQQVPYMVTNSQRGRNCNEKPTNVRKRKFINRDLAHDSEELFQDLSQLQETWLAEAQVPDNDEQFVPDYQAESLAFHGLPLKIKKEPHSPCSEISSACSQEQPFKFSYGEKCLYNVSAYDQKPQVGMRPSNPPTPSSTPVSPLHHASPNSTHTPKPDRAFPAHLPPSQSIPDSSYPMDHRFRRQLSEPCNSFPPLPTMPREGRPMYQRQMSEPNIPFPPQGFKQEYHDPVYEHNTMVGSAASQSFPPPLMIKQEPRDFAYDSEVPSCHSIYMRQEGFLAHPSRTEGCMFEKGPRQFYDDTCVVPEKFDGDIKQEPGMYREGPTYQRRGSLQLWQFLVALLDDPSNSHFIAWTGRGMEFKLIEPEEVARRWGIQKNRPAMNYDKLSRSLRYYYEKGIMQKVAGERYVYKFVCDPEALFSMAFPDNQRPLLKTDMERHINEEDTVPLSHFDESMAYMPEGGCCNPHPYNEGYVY

CGATGG
binding signal [1]: 1.36 fold enrichment (6-mer frequency, TF over GST control) | binding signal [2]: 1.4 fold enrichment (6-mer frequency, TF over GST control) | binding signal [3]: 1.36 fold enrichment (6-mer frequency, TF over GST control) | binding signal [4]: 1.34 fold enrichment (6-mer frequency, TF over GST control) | binding signal [5]: 1.32 fold enrichment (6-mer frequency, TF over GST control) | binding signal [6]: 1.24 fold enrichment (6-mer frequency, TF over GST control) | binding signal [7]: 1.41 fold enrichment (6-mer frequency, TF over GST control) | binding signal [8]: 1.58 fold enrichment (6-mer frequency, TF over GST control) | binding signal [9]: 1.4 fold enrichment (6-mer frequency, TF over GST control) | binding signal [10]: 1.23 fold enrichment (6-mer frequency, TF over GST control) | binding signal [11]: 1.28 fold enrichment (6-mer frequency, TF over GST control) | binding signal [12]: 1.36 fold enrichment (6-mer frequency, TF over GST control) | binding signal [13]: 1.31 fold enrichment (6-mer frequency, TF over GST control) | binding signal [14]: 1.36 fold enrichment (6-mer frequency, TF over GST control) | binding signal [15]: 1.46 fold enrichment (6-mer frequency, TF over GST control) | binding signal [16]: 1.34 fold enrichment (6-mer frequency, TF over GST control) | binding signal [17]: 1.15 fold enrichment (6-mer frequency, TF over GST control) | binding signal [18]: 1.14 fold enrichment (6-mer frequency, TF over GST control) | binding signal [19]: 1.41 fold enrichment (6-mer frequency, TF over GST control)
